Measurements published in the supplement of paper PMC10849652.
Of roughly 8,800 targets only a part is listed; those with a hit were picked by preference. About 0.5% of all pairs of compound and target were hits. Unmarked numbers belong to inactive results.

Experiments:
Assay in all cases: log2 fold change, soluble protein after heating vs DMSO (PISA); higher = thermal stabilisation; K562 lysate, 10 uM; active = over 0.2 and 3.5 SD of the protein, either way, in both replicates (recomputed)
[1] = compound: NCC(=O)Nc1ccc(-n2nc(C(F)(F)F)cc2-c2ccc3c(ccc4ccccc43)c2)cc1
Summary of the method: (§1)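 Quantification was by TMTpro 16plex LC-MS/MS with equalised channel sums, applied to the supernatant after 21,000xg for 90 min. Samples were crude K562 extract at 1 mg/mL protein in PBS pH 7.4 with 1 mM MgCl2, treated with 10 μM compound for 30 min, heated for 3 min across 48°C-58°C, pooled and brought to 0.5% NP-40 at 4°C. Values are log-two fold changes in thermal stability relative to solvent controls, from duplicates.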

vorinostat = compound: O=C(CCCCCCC(=O)Nc1ccccc1)NO [vorinostat]
Summary of the method: as §1

silmitasertib = compound: O=C(O)c1ccc2c(c1)nc(Nc1cccc(Cl)c1)c1ccncc12 [silmitasertib]
Summary of the method: as §1

[2] = compound: O=C1NC(=O)C(c2cnc3ccccn23)=C1c1cn2c3c(cc(F)cc13)CN(C(=O)N1CCCCC1)CC2
Summary of the method: as §1

entospletinib = compound: c1cn2cc(-c3ccc4cn[nH]c4c3)nc(Nc3ccc(N4CCOCC4)cc3)c2n1 [entospletinib]
Summary of the method: as §1

UniProt Q9UMZ2, sequence (Q9UMZ2 whole entry, looked up): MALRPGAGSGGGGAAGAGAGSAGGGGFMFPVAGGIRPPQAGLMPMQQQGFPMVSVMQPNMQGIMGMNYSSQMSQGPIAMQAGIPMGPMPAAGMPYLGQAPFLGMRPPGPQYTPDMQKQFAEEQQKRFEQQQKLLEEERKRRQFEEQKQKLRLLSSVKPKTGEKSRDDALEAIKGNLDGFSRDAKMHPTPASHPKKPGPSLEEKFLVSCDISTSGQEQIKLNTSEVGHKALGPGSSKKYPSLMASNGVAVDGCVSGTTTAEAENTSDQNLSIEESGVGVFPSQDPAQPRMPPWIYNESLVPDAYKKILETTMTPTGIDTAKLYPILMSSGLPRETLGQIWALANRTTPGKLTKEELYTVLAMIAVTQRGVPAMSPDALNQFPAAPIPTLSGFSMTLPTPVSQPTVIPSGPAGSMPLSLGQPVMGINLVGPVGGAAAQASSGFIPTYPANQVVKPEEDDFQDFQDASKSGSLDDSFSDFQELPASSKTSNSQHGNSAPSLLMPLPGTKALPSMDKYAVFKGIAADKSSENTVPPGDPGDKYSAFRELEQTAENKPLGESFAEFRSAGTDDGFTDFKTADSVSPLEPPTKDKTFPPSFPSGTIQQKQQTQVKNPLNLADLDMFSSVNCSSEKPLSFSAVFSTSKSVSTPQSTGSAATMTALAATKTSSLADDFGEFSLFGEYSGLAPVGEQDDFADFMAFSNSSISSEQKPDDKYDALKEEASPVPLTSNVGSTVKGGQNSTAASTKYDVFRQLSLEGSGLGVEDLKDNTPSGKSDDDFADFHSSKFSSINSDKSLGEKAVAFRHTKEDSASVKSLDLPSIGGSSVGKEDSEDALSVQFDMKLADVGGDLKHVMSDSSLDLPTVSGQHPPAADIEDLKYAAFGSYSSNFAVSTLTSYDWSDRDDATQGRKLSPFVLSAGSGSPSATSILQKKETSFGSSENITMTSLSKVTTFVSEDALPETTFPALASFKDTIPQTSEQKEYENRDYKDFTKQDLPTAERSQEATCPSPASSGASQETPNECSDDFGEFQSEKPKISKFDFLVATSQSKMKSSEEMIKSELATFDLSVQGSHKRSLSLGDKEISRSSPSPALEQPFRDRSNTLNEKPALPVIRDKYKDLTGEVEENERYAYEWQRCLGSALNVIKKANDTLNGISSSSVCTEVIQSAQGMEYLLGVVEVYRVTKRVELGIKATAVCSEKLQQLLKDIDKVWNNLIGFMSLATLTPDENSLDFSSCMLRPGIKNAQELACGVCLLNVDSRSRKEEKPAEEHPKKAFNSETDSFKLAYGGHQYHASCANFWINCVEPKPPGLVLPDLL
UniProt O94768, sequence (O94768 whole entry, looked up): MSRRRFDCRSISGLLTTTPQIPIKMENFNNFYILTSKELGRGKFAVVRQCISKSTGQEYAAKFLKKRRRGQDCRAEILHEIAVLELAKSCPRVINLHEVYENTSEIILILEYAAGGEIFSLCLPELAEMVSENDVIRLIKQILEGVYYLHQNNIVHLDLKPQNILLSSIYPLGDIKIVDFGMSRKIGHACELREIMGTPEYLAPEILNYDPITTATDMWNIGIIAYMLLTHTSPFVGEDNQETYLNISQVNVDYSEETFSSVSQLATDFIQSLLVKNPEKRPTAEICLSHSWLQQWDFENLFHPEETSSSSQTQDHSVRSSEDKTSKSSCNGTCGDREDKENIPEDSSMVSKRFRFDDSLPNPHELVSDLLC
UniProt P62318, sequence (P62318 whole entry, looked up): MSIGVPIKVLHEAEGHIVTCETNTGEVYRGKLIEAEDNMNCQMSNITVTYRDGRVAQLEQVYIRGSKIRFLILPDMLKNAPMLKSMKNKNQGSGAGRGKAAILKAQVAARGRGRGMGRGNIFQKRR
UniProt Q96SB4, sequence (Q96SB4 whole entry, looked up): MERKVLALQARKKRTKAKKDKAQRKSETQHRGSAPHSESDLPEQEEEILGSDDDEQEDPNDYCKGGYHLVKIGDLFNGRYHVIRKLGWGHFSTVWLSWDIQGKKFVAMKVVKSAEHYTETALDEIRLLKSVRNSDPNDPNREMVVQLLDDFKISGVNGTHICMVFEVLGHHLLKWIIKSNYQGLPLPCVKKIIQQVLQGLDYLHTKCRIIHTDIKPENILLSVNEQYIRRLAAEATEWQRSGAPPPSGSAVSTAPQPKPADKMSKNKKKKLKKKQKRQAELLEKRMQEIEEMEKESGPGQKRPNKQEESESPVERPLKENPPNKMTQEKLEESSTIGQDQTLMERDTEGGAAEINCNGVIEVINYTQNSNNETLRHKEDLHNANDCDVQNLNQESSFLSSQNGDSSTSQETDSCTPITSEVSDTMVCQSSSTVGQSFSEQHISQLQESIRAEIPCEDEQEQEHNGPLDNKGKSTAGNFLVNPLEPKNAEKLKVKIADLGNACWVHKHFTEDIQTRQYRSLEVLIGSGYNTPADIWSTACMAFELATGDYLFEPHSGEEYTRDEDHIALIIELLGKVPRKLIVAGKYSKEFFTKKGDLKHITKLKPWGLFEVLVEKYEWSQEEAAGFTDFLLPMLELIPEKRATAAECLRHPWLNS
UniProt Q15544, sequence (Q15544 whole entry, looked up): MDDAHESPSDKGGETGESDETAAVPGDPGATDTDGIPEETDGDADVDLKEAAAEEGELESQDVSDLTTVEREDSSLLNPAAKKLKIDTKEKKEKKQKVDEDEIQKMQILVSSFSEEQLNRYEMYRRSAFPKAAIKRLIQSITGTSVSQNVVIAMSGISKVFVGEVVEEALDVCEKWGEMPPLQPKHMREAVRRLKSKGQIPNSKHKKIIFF
UniProt Q9UHW9, sequence (Q9UHW9 whole entry, looked up): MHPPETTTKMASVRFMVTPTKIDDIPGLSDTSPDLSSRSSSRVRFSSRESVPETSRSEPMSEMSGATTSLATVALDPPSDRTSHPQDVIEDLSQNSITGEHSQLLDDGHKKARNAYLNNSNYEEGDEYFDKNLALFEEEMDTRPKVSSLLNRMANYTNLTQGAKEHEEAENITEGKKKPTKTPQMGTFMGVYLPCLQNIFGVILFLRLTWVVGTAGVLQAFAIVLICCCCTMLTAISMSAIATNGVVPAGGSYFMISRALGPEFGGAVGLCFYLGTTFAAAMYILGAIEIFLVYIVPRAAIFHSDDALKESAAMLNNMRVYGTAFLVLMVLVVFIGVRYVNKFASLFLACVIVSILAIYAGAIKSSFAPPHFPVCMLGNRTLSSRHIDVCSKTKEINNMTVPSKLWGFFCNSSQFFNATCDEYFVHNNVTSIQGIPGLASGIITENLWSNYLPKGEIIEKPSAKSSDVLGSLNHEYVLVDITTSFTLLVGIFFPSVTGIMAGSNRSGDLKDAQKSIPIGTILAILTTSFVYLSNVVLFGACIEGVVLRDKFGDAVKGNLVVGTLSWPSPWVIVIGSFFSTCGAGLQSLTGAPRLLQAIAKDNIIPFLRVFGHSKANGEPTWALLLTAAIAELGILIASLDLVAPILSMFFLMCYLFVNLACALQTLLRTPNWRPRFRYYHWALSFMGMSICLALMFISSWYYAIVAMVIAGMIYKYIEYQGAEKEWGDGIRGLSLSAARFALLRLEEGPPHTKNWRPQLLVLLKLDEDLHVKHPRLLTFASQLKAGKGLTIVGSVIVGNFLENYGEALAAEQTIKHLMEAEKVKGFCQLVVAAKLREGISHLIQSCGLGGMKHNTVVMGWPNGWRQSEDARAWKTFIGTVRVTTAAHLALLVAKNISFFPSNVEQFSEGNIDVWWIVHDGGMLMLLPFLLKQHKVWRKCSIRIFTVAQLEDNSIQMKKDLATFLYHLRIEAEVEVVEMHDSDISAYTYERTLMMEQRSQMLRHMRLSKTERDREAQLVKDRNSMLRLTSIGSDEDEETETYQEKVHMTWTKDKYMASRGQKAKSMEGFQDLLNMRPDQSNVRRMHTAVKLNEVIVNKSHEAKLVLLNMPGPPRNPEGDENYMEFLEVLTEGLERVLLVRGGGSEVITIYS
UniProt Q8N1F8, sequence (Q8N1F8 whole entry, looked up): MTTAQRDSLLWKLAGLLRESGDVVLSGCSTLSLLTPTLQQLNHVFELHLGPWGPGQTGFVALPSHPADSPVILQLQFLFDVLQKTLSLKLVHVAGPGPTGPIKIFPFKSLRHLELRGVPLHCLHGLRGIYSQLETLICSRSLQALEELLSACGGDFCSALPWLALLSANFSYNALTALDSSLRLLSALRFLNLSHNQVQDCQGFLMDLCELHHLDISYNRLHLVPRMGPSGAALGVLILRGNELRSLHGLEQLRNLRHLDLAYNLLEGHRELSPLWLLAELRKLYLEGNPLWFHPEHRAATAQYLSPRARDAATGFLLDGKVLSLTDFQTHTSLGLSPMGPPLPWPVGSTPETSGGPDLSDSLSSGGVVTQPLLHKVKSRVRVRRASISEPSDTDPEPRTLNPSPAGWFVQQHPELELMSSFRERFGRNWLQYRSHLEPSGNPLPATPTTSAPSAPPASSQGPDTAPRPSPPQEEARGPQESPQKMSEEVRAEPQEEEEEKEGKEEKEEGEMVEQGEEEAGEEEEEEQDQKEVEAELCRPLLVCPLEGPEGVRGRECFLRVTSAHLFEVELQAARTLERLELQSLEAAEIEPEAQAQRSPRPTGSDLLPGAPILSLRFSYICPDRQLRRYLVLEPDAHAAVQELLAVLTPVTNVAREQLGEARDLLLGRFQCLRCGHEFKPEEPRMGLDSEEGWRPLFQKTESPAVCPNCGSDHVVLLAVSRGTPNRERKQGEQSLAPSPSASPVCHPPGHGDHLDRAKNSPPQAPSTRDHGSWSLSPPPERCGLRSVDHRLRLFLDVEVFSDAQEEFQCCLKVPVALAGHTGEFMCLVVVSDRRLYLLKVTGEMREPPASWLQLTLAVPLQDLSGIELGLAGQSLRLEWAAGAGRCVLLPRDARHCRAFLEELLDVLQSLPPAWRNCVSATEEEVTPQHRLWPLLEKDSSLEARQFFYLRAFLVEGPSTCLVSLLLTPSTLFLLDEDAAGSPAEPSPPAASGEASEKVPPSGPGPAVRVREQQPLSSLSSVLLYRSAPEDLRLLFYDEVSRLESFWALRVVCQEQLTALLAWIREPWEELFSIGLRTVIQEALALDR
UniProt B2RUZ4, sequence (B2RUZ4 whole entry, looked up): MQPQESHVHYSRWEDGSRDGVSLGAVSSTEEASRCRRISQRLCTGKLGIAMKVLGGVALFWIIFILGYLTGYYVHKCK

Target | log2 fold change [1] | log2 fold change (vorinostat) | log2 fold change (silmitasertib) | log2 fold change [2] | log2 fold change (entospletinib)
SNRPD3 (UniProt P62318) | -0.011 | 0.12 | -0.023 | 0.008 | -0.027
SNAPC2 (UniProt Q13487) | – | -0.631 (active) | -0.122 | -0.086 | –
SLC39A13 (UniProt Q96H72) | – | -0.064 | -0.092 | – | –
SURF2 (UniProt Q15527) | -0.01 | – | – | 0.04 | 0.049
STAU1 isoform 3 (UniProt O95793) | – | -0.076 | -0.103 | -0.156 | –
SIX5 (UniProt Q8N196) | – | 0.162 | -0.011 | -0.097 | –
SRPK1 (UniProt Q96SB4) | -0.043 | -0.172 | 0.119 | 0 | 0.012
SHB (UniProt Q15464) | – | -0.356 (active) | 0.117 | 0.044 | –
STK38L (UniProt Q9Y2H1) | – | -0.162 | 0.184 | 0.022 | 0.043
SZT2 (UniProt Q5T011) | – | 1.2 (active) | -0.081 | – | -0.1
SLC12A6 isoform 2 (UniProt Q9UHW9) | – | 0.17 | -0.03 | -0.064 | -0.114
SSU72 (UniProt Q9NP77) | 0.015 | 0.112 | -0.026 | -0.021 | -0.014
SMG6 (UniProt Q86US8) | 0.119 | -0.3 (active) | 0.015 | -0.012 | 0.024
TARDBP (UniProt K7EN94) | 0.1 | – | – | – | -0.166
SMPD2 (UniProt O60906) | – | 0.261 | -1.47 (active) | – | 0.058
SPAG1 (UniProt Q07617) | 0.227 | – | – | -0.061 | –
SRC isoform 2 (UniProt P12931) | – | 0.073 | -0.069 | – | -0.111

Target | log2 fold change [1] | log2 fold change (vorinostat) | log2 fold change (silmitasertib) | log2 fold change [2] | log2 fold change (entospletinib)
TAOK2 (UniProt Q9UL54) | 0.015 | – | – | -0.051 | 0.01
STK26 isoform 3 (UniProt Q9P289) | – | – | – | 0.014 | 0.116
SYNRG (UniProt Q9UMZ2) | 0.02 | -0.002 | -0.01 | -0.002 | -0.014
SMARCA4 isoform 4 (UniProt P51532) | – | 0.166 | -0.198 | 0.119 | -0.083
SMTN isoform 6 (UniProt P53814) | -0.021 | -0.088 | -0.007 | -0.034 | 0.013
SYPL1 (UniProt Q16563) | -0.003 | 0.005 | -0.03 | -0.02 | 0.014
STK11IP (UniProt Q8N1F8) | -0.017 | -0.254 (active) | 0.025 | 0.008 | 0.024
SRSF9 (UniProt Q13242) | -0.182 | -0.113 | 0.069 | -0.035 | 0.007
SSX5 isoform 2 (UniProt O60225) | -0.111 | -0.059 | 0.091 | – | -0.035
SNAP23 isoform 2 (UniProt O00161) | 0.146 | -0.85 (active) | -0.028 | – | -0.329
STK39 (UniProt Q9UEW8) | -0.01 | -0.633 (active) | 0.028 | -0.006 | -0.026
SIN3B (UniProt O75182) | 0.195 | – | – | 0.559 | -0.089
STK17B (UniProt O94768) | – | -0.221 | 0.807 (active) | 0.052 | –
TAF11 (UniProt Q15544) | -0.005 | – | – | 0.05 | -0.073
SMIM1 (UniProt B2RUZ4) | – | 0.177 | -0.076 | 0.12 | 0.042
SLC11A2 isoform 3 (UniProt P49281) | -0.011 | 0 | -0.047 | 0.013 | -0.054
